PubChem BioAssay (NCI)
This is part of a sample that, as a whole, favours compounds with a hit. Of some 79,000 tested, about 15% had one in any assay. No stated cut-off is given here; in the data, active means growth inhibition above about 70%; inactive means the rest.

Assays:
[1] = NCI Yeast Anticancer Drug Screen. Data for the rad50 strain (AID 155);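 further: 0% = growth of vehicle-only cultures of the same strain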; settings: S. cerevisiae rad50 strain growth inhibition; at 50.0 µM; active compounds read high
How it was run: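 Relative growth inhibition (compound vs vehicle) was measured in yeast with a defined repair-gene alteration.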

[2] = NCI Yeast Anticancer Drug Screen. Data for the mec2-1 strain (AID 157); settings: S. cerevisiae mec2-1 strain, at 50.0 µM, active compounds read high
How it was run: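 Using mec2-1 yeast: add compound, measure growth, express inhibition versus vehicle-treated cultures.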

[3] = NCI Yeast Anticancer Drug Screen. Data for the sgs1 mgt1 strain (AID 161);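 further: 0% = growth of cultures given vehicle only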; settings: S. cerevisiae sgs1 mgt1 strain, at 50.0 µM, active compounds read high
How it was run: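 Compounds are added to genetically altered yeast, and growth is compared with cultures given vehicle alone to give percent inhibition.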

[4] = NCI Yeast Anticancer Drug Screen. Data for the cln2 rad14 strain (AID 165);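 further: 0% = growth equal to vehicle treated cultures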; settings: S. cerevisiae cln2 rad14 strain, at 50.0 µM, active compounds read high
How it was run: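 Yeast strain cln2 rad14, bearing defects in cell cycle control and DNA repair, serves as the test system; values reflect growth inhibition compared with vehicle.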

[5] = NCI Yeast Anticancer Drug Screen. Data for the bub3 strain (AID 167); settings: S. cerevisiae bub3 mutant strain, at 50.0 µM, active compounds read high
How it was run: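 Screening used yeast with an engineered genetic alteration affecting cell cycle control. Compound-exposed cultures were compared with vehicle cultures, and reduced growth was taken as inhibition.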

[6] = NCI Yeast Anticancer Drug Screen. Data for the mlh1 rad18 strain (AID 175); settings: S. cerevisiae mlh1 rad18 strain growth inhibition; at 50.0 µM; active compounds read high
How it was run: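 Steps: expose repair-defective yeast to compound; measure growth; express inhibition against vehicle-treated controls.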

Measured: growth inhibition

Brc1cccc(Br)n1
inactive: [1] -6.45% | [2] -6.15% | [3] -7.55% | [4] 7.4% | [5] 2.1% | [6] 4.05%

COC1=CC(=O)C(C)=CC1=O
inactive: [1] -2.1% | [2] 2.65% | [3] 3.5% | [4] 7.35% | [5] 16.3% | [6] 7.5%

CSc1nc(C=O)nc(SC)n1
inactive: [1] 1.25% | [2] -12% | [3] 9.1% | [4] -11.3% | [5] 3.45% | [6] -17.1%

COc1nc(Cl)cc2nc(Cl)cn12
inactive: [1] 3.4% | [2] 9.35% | [3] -3.65% | [4] 9.55% | [5] -11.8% | [6] 2.55%

Nc1nnc2c(=O)[nH]cnc2n1
inactive: [1] 2.25% | [2] -8.8% | [3] -29.2% | [4] -14.4% | [5] -12.2% | [6] -7.35%

CCOC(=O)C(Cl)(Cl)C(Cl)(OCC)C(=O)OCC (stereo unspecified)
inactive: [1] 16.1% | [2] 26.1% | [3] 26.8% | [4] -24.4% | [5] 34.5% | [6] 22.2%

CCCC(CCc1ccccc1)C(N)=O (stereo unspecified)
inactive: [1] 1.4% | [2] -5.7% | [3] 9.15% | [4] -7.35% | [5] 10.8% | [6] -1.9%

O=C(/C(=N\Nc1ccc([N+](=O)[O-])cc1[N+](=O)[O-])c1ccccc1)c1ccccc1
inactive: [1] -11.6% | [2] -11.7% | [3] -2.5% | [4] -20.8% | [5] 2.95% | [6] -1.3%

CCC1(C)C(=O)C(C)(CC)C1=O (stereo unspecified)
inactive: [1] 23.6% | [2] 20.6% | [3] 21.4% | [4] 0.6% | [5] 20% | [6] 6.85%

NS(=O)(=O)c1ccc(NC(=O)CCl)cc1
inactive: [1] 6.5% | [2] -6.8% | [3] -1.9% | [4] 11.7% | [5] 3.3% | [6] -15.9%

CSc1nc(=O)cnn1C
inactive: [1] -22.3% | [2] -8.6% | [3] -15.6% | [4] -0.5% | [5] -49.2% | [6] -5.35%

CCNCC(=O)Nc1ccc(C(=O)OC)cc1
inactive: [1] -8% | [2] -29.4% | [3] -9.9% | [4] -20% | [5] 1.45% | [6] -28.9%

Cc1c(CCC(C)C)oc2cc3oc(CCC(C)C)c(C)c3cc12
inactive: [1] 21.7% | [2] 2.2% | [3] 2% | [4] -4.8% | [5] 6.3% | [6] 18.5%

CC(C)c1cccc2ccccc12
inactive: [1] 2.85% | [2] 0.2% | [3] -2.9% | [4] -13.8% | [5] -4.7% | [6] 13.4%

CCCCOC(OCCCC)C(C)(C)CN(C)C
inactive: [1] 14.9% | [2] 13.2% | [3] 13.4% | [4] 17.9% | [5] 7.15% | [6] 19.1%

N#Cc1c(C#N)c(-c2ccccc2)n(-c2ccccc2)c1N
inactive: [1] 10.7% | [2] 12% | [3] -29.7% | [4] -12.8% | [5] -11.2% | [6] -22.1%

CN(C)c1ccc(C2SCC(=O)N2NS(=O)(=O)c2cccc(C(=O)O)c2)cc1 (stereo unspecified)
inactive: [1] 5.05% | [2] -21.2% | [3] -10.8% | [4] 4.75% | [5] -24.6% | [6] -2.2%

O=C(COc1cc(Cl)ccc1Cl)NCc1ccc(Cl)cc1
inactive: [1] 15.2% | [2] 2.1% | [3] 12.6% | [4] 10.1% | [5] 34.1% | [6] 14.8%

COc1cc2c(c(OC)c1OC)CCC1(C)C(=O)NN=C21 (stereo unspecified)
inactive: [1] -18.1% | [2] 11.1% | [3] 23.5% | [4] -1.55% | [5] 13.7% | [6] 3.9%

CC(=N\NS(=O)(=O)c1ccc(C)cc1)/C(C)=N/NS(=O)(=O)c1ccc(C)cc1
inactive: [1] 25.3% | [2] -1.9% | [3] 12.8% | [4] 0.85% | [5] 0.95% | [6] -8.3%

O=C(CCCn1cnc([N+](=O)[O-])n1)NCCn1ccnc1[N+](=O)[O-]
inactive: [1] -3.1% | [2] -7.3% | [3] -10.3% | [4] -5.1% | [5] -13.6% | [6] -26.3%

CC(C)(Oc1ccc2c(=O)cc(-c3ccccc3)oc2c1)C(=O)Nc1c(Cl)cccc1Cl
inactive: [1] 7.95% | [2] -18.8% | [3] 10.2% | [4] -59% | [5] 9.75% | [6] -14.8%

CC(=O)Nc1ccc(Cc2ccc3[nH]c(=O)cc(C)c3c2)cc1
inactive: [1] -16.3% | [2] 18.6% | [3] 15.8% | [4] 5.35% | [5] -30.1% | [6] 12.9%

CCCCNCC1C(O)CCC2CN3CCc4c([nH]c5ccccc45)C3CC21 (stereo unspecified)
inactive: [1] 15.9% | [2] 5.85% | [3] 11.3% | [4] 9.9% | [5] 6.05% | [6] 16.9%

Cc1ccc2ccccc2c1CP(=O)(O)O
inactive: [1] -18.9% | [2] -11.1% | [3] -10.4% | [4] -10.6% | [5] 15.2% | [6] -31.4%

O=C(Nc1ccccc1)C1C2C=CC(C2)C1C(=O)Nc1ccccc1 (stereo unspecified)
inactive: [1] 0.2% | [2] 27.9% | [3] 5.05% | [4] -11.7% | [5] 21.4% | [6] -8.25%

Nc1cc2cn[nH]c2cc1N
inactive: [1] -10.6% | [2] 4.75% | [3] 4.4% | [4] -8.75% | [5] 9.3% | [6] 25.6%

Nc1nc2ccccc2[nH]1
inactive: [1] 2.2% | [2] -0.3% | [3] -17.7% | [4] 0.8% | [5] -11.8% | [6] 6.95%

O=C(NCSC1=NCCS1)NCSC1=NCCS1
inactive: [1] -7.05% | [2] -20.4% | [3] 6.85% | [4] 16.5% | [5] 2.85% | [6] -14.8%

CC#CCN(C(C)C)C(C)C
inactive: [1] 15.4% | [2] 8.3% | [3] -11.4% | [4] -34.5% | [5] -21.5% | [6] -27.1%

Cc1ncc(COP(=O)(O)O)c(C)c1O
inactive: [1] -15.7% | [2] -10.1% | [3] -33.5% | [4] -33.6% | [5] -31.3% | [6] -13.6%

FC(F)(F)c1nnc(-c2ccccc2)nn1
inactive: [1] -8.8% | [2] -16.1% | [3] -11.4% | [4] -36.6% | [5] -14.8% | [6] -8.5%

COC(=O)N1C2c3ccccc3C(c3ccccc32)N1C(=O)OC
inactive: [1] 6% | [2] 21.5% | [3] 11.3% | [4] -54.8% | [5] 32.8% | [6] 33.8%

Cc1ccc([N+](=O)[O-])c(P(=O)(O)O)c1
inactive: [1] 12.6% | [2] 13% | [3] -14.7% | [4] -3.45% | [5] 3.4% | [6] -12.2%

O=C(O)c1ccccc1[N+](=O)[O-]
inactive: [1] -4.1% | [2] 10.1% | [3] -9.5% | [4] 1.3% | [5] -4.3% | [6] 10.8%

O=[N+]([O-])C(=C1NCCN1)C(Cl)=C(Cl)Cl
inactive: [1] -43% | [2] -27.9% | [3] 5.3% | [4] -18.6% | [5] -1.2% | [6] -26%

CC1(O)CCC(C(C)(C)C)CC1 (stereo unspecified)
inactive: [1] 22.6% | [2] 12.3% | [3] -1.2% | [4] 2.05% | [5] 2.95% | [6] 11.1%

Cc1ccc(C2(O)CC(c3ccc([N+](=O)[O-])o3)=NN2C(=O)COc2ccccc2Cl)cc1 (stereo unspecified)
inactive: [1] 46.1% | [2] -15.2% | [3] -0.45% | [4] 0.15% | [5] -1.9% | [6] -6.45%

O=C(SCc1ccccc1)C(O)c1ccccc1 (stereo unspecified)
inactive: [1] 1.95% | [2] 6.9% | [3] 15.7% | [4] -24.6% | [5] 19.3% | [6] 5.2%

O=C(Nc1ccc(Nc2ccc(NC(=O)c3ccccc3)c3c2C(=O)c2ccccc2C3=O)c2c1C(=O)c1ccccc1C2=O)c1ccccc1
inactive: [1] 6.8% | [2] -15.6% | [3] 6.05% | [4] 6.1% | [5] -1.95% | [6] -9.1%

CC(C)CCC1(C2CCOCC2)NC(=O)NC1=O (stereo unspecified)
inactive: [1] -9.85% | [2] -6.6% | [3] -4.85% | [4] -26.6% | [5] -7.55% | [6] 0.95%
